Source: PubChem (National Center for Advancing Translational Sciences (NCATS))
Rows were chosen to be rich in hits. Some 6.9% of all compounds tested hit in one or more screens of this group.
Giardia kill = Giardia lamblia killing. Giardia lamblia trophozoite viability. activity change, % at 7.66 µM, hits read low. hit rate 0.15% among 340,000; in the data active means activity change below about -80%; inconclusive means between about -30% and that limit;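 further: parasites exposed to compound for two days anaerobically before the ATP read; on the % scale 0 is the no-effect control and ±100 the full control effect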
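Giardia trophozoites, 100 cells per well, were exposed to compounds for 48 hrs at 37 deg C under anaerobic conditions; viability was then read as ATP content by bioluminescence after 15-30 min at room temperature.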
KB-V1 cytotox = kills drug-selected multidrug resistant KB-V1 cells; KB-V1 MDR cells viability, CellTiter-Glo, 72 h; Potency, µM (highest dose often 46.1 µM), usual class: cytotoxic; AID 1347076; hit rate 3.4% among 400,000; further: potency means the concentration at half of the fitted maximal effect; on the % scale 0 is the no-effect control and ±100 the full control effect; nearly all actives have a fitted effect of over 60% in size
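Cytotoxicity via CellTiter-Glo luminescence after 72 h compound exposure at 37 degrees C. Cells: drug-selected KB-V1 line, DMEM phenol-red free plus 10% FBS. Compounds tested at multiple concentrations; normalized data fitted to concentration-effect curves.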
KB-3-1 cytotox = kills parental KB-3-1 adenocarcinoma cells; KB-3-1 viability, CellTiter-Glo ATP luminescence, 72 h; Potency, µM (top dose mostly 46.1 µM), usual class: cytotoxic; hit rate 1.4% among 400,000; AID 1347075; further: potency means the concentration at half of the fitted maximal effect; on the % scale 0 is the no-effect control and ±100 the full control effect; nearly all actives have a fitted effect of over 60% in size
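Cytotoxicity measured as CellTiter-Glo luminescence after 72 h at 37 C. Compound titrations were pinned onto drug-naive KB-3-1 parental adenocarcinoma cells grown in DMEM with 10% FBS, and normalized data fitted to concentration-response curves.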
SW480 rerep = DNA re-replication induction in SW480 cells. hit rate 1.8% among 340,000. Potency, µM (top dose mostly 46.1 µM), without a hit: at the top dose re-replication activation, hits mostly activators. AID 624297. SW480 DNA re-replication, Hoechst DNA content imaging, 48 h; further: potency means the concentration at half of the fitted maximal effect; % of control where 0% means no effect; nearly all actives have a fitted effect of over 55% in size
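Hoechst fluorescence of nuclei (405 nm excitation, 500-530 nm emission) measured by plate-scanning imager after 48 hr compound exposure at 37 C; re-replication scored as increased number of nuclei with elevated intensity.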
MCF10A rerep = induces DNA re-replication in MCF 10a normal breast cells. MCF 10A DNA re-replication, Hoechst nuclear intensity, 48 h. hit rate 2.9% among 350,000. Potency, µM (series often up to 46.1 µM), for inactives: at the highest dose activity, positive = re-replication, most hits filed as activators. AID 624296; further: potency means the concentration at half of the fitted maximal effect; % of control where 0% means no effect; nearly all actives have a fitted effect of over 50% in size
S-ASM inh = inhibitors of human secretory acid sphingomyelinase; P17405; placental ASM, HMU-PC fluorogenic substrate, 60 min; Potency, µM (top dose mostly 57.5 µM), for inactives: top-dose activity change, negative = inhibition, most hits filed as inhibitors; hit rate 0.006% among 340,000; further: potency means the concentration at half of the fitted maximal effect
Target sequence (P17405 47-631 limits assumed): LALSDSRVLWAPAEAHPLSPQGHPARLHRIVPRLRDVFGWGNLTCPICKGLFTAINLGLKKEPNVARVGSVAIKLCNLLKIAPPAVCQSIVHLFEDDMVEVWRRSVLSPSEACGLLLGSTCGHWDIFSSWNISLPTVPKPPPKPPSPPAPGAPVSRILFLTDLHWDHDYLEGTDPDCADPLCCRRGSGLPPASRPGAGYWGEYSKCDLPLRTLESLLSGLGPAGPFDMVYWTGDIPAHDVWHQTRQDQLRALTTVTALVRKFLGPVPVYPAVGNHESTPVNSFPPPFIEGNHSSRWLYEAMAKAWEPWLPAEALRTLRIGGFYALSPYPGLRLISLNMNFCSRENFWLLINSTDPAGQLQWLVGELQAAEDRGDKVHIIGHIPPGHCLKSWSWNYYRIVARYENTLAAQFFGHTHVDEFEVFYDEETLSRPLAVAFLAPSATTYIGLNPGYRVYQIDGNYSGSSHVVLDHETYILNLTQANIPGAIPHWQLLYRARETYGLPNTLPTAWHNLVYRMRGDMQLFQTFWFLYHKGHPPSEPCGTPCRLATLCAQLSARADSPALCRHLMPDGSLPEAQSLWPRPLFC
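Human placenta-derived ASM preincubated with compound 10 min at room temperature, then reacted with 9 uM (final) fluorogenic HMU-PC substrate for 60 min at 37 C. Stop solution raises pH to 10; fluorescence read at Ex 386/Em 447 nm.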
Numbers without * were called inactive; i = inactive; ? = inconclusive; · = not tested or not shown; [ ] = dose if it differs, or a comment. Unless noted, the call rests on the fitted dose curve; in most records, active means well fitted curve in the direction sought with a large enough effect; inconclusive means small, poorly fitted or top-dose-only effect, or another doubt; inactive means no such curve, though single readings can be large; an effect the other way counts as inactive or inconclusive.

SMILES | Giardia kill | KB-V1 cytotox | KB-3-1 cytotox | SW480 rerep | MCF10A rerep | S-ASM inh
CCCOc1cccc(C(=O)Nc2cc(-c3ccccc3)no2)c1 | · | i | i | · | · | ·
N/C(=N/OC(=O)c1ccccc1Cl)c1ncc([N+](=O)[O-])s1 | ? | ? | 23.1µM* | ? | ? | -2.4%
COc1ccc(C(=O)Nc2c(C(=O)c3ccccc3)oc3ccccc23)cc1 | · | i | i | · | · | ·
COC(=O)c1c(C)cccc1C1CN=NC12Cc1ccccc1C2=O (configuration not stated) | -12.8 | 20.6µM* | i | -4.2% | -5.3% | -1.6%
CCOc1ccccc1OCC(=O)Nc1ccc(N2CCOCC2)cc1N1CCOCC1 | -3.9 | i | i | -6.5% | 0.1% | -0.6%
COc1ccc(-c2ccc(-c3noc(-c4ccccc4C)n3)c(OC)n2)cc1 | 8.9 | i | i | 1.8% | 14.6µM* | 62.0%
CC1=C(C)/C(=N\OS(=O)(=O)c2ccc(C)cc2)C=CC1=O | 0.2 | ? | ? | 5.17µM* | ? | -5.2%
CCOC(=O)C1=C(C)NC(C)=C(C(=O)OCC)C1c1cccc([N+](=O)[O-])c1 | · | ? | i | · | · | ·
CS(=O)(=O)c1sc2nc(-c3cccs3)cc(-c3ccccc3)c2c1N | -4.2 | i | i | ? | 18.4µM* | 44.4%
O=C(O)c1ccccc1Nc1ccc([N+](=O)[O-])cc1 | 3.0 | ? | 9.2µM* | 1.6% | 9.6% | -0.3%
CCOc1ccc(-n2c(=O)c3c4c(sc3n(CC(=O)Nc3cccc(C(F)(F)F)c3)c2=O)CCCCC4)cc1 | · | i | i | · | · | ·
c1ccc(-c2nc(-c3ccccn3)no2)cc1 | ? | 16.4µM* | 9.2µM* | 2.0% | ? | -0.6%
CCN(CC)CCN1C(=O)C2C(C(=O)Nc3cccc(SC)c3)C3C=CC2(O3)C1C(=O)NC1CCCC(C)C1C (configuration not stated) | -7.0 | ? | i | 18.4µM* | 11.8% | 0.8%
COc1ccccc1N1CCN(c2ccc3ccccc3n2)CC1 | -26.4 | ? | i | -21.6% | 17.4% | 15.6%
Cc1nc(-c2ccccc2)sc1-c1n[nH]c(=S)n1C | -10.3 | ? | i | 23.1µM* | 15.1% | 4.5%
O=C(COC(=O)C1(c2ccccc2F)CCCC1)N1CCNC1=O | 3.1 | i | i | -549.1% | -4.9% | 2.0%
COc1ccc(-c2ccc(-c3noc(C4CCCCC4)n3)c(OC)n2)cc1 | 2.9 | 16.4µM* | i | -60.3% | 15.0% | 62.4%
Cc1cccc(NC(=S)NNC(=O)c2ccc3c(c2)OCO3)c1 | ? | i | i | ? | 10.6% | -2.2%
Cc1oc(-c2cccc(Cl)c2)nc1CN1CCCC(C(=O)NCCCN2CCOCC2)C1 (configuration not stated) | -19.8 | 13µM* | i | 12.0% | ? | 4.0%
COc1ccc(C)cc1NC(=O)CN1C(=O)c2cccc3cccc1c23 | -11.6 | i | i | ? | 14.6µM* | 208.9%
OC1C(Br)=Cc2ccccc21 (configuration not stated) | · | i | i | · | · | ·
COc1ccc(C(C[N+](=O)[O-])c2c(C)cc3ccccn23)cc1 (configuration not stated) | -3.2 | i | i | ? | 20.6µM* | 11.0%
O=c1oc2ccccc2c(Nc2cccc(O)c2)c1[N+](=O)[O-] | 7.4 | i | i | -3.9% | 18.4µM* | -2.2%
CC(NC1=CC(=O)c2cccnc2C1=O)C(O)c1ccccc1 (configuration not stated) | 8.4 | 14.6µM* | 8.2µM* | 11.6µM* | 3.66µM* | 17.6%
CCC/C(C#Cc1ccc(N(C)C)cc1)=C1/c2ccccc2C(=O)N1c1ccccc1 | 0.3 | i | i | ? | ? | 32.3%
SMILES | Giardia kill | KB-V1 cytotox | KB-3-1 cytotox | SW480 rerep | MCF10A rerep | S-ASM inh
CC(C)C(C)NC(=O)COc1ccc(Sc2ccc(OCC(=O)NC(C)C(C)C)cc2)cc1 (configuration not stated) | 7.6 | 2.91µM* | ? | 4.1% | 14.6% | -2.4%
Cc1ccc(NC(=O)c2c(C)nc3ccccn23)cc1C | 16.4 | i | i | 1.7% | 0.3% | -1.9%
COc1ccc(NC(=O)N2c3ccccc3C(C)=CC2(C)C)cc1 | 3.3 | i | i | -0.5% | 9.0% | 24.3%
CC(NC(=O)C12CC3CC(CC(C3)C1)C2)c1ccc(F)cc1 (configuration not stated) | 8.7 | i | i | ? | -1.0% | 6.9%
COC(=O)c1c(NC(=O)COc2ccc(Cl)cc2)sc2c1CC(C)(C)NC2(C)C | 28.0 | ? | ? | ? | ? | ?
O=[N+]([O-])c1cc(S(=O)(=O)NCCCN2CCOCC2)ccc1Cl | 40.8 | i | i | ? | 16.4µM* | 3.7%
CCOC(=O)c1c(-c2ccc(OC)cc2)csc1NC(=O)CSc1nnc(C)c(=O)[nH]1 | -6.8 | i | i | -1.1% | ? | -3.5%
Cc1cc(C)c(OCC(=O)Nc2ccccc2N2CCCCC2)c(C)c1 | -2.0 | 16.4µM* | i | ? | 16.6% | ·
O=C(Nc1ccncc1)C1CCCN(S(=O)(=O)c2cccc3cccnc23)C1 (configuration not stated) | -7.6 | i | ? | 2.06µM* | 9.2µM* | -1.3%
CCCCCCC(=O)Nc1cc2nc3c(nc2cc1C)c(=O)n(C)c(=O)n3C | · | i | i | · | · | ·
COc1ccc(-c2nn3c(-c4cc(C)[nH]n4)nnc3s2)cc1 | 10.7 | i | i | · | · | ·
C=CCn1c(SCC(=O)c2ccc(Cl)cc2)nnc1-c1ccc2c(c1)OCO2 | 11.4 | ? | i | ? | -4.0% | 4.1%
